Hits are enriched below; roughly 3.5% of the tested compounds scored in any of these assays.
GPR151 ag: activators of human GPR151, primary screen, cell-based, PathHunter beta-arrestin, luminescence | AID 1508602, 2020 | PathHunter beta-arrestin GPR151 cells | G-protein coupled receptor 151 (Homo sapiens), Q8TDV0 | activation, % at 11.2 µM | 1% of 650,000 active; in the data active = activation above about 4.9%;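 note: 0% = median of compound wells and 100% = cells with positive control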
MITF primary: MITF inhibitors, primary screen, biochemical, AlphaScreen, human. Microphthalmia-associated transcription factor (Homo sapiens), O75030. AlphaScreen MITF homodimerization, bead proximity signal. inhibition, % at 2.6 µM. 0.91% of 650,000 active. AID 1259374, 2018; in the data active = inhibition above about 50%;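 note: 0% = vehicle wells with protein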
FBW7 activator: FBW7 E3 ligase activators, primary screen, biochemical, AlphaScreen, human. F-box/WD repeat-containing protein 7 (Homo sapiens), Q969H0. 0.13% of 650,000 active. normalized activity (activation), % at 26.1 µM. AlphaScreen FBW7–phospho-cyclin E peptide binding, activator screen. AID 1259310, 2017; in the data active = normalized activity above about 1.9%;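 note: purified mutant Fbw7 with reduced substrate affinity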
TEAD-YAP inh: TEAD-YAP interaction inhibition, primary screen, TEAD-YAP interaction inhibitor project, luminescence, HEK-TIYL cells; 1.4% of 640,000 active; TEAD-Gal4/YAP UAS-luciferase luminescence; inhibition, % at 9.12 µM; in the data active = inhibition above about 32%;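 note: 0% = median of test compound wells and 100% = reference inhibitor wells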
MITF inh conf: MITF inhibitors, retest of hits, confirmation, biochemical, AlphaScreen, triplicate | shares compounds with MITF primary | AlphaScreen MITF homodimerization, biotin/His-MITF beads | inhibition, % at 2.6 µM | 16% of 4,700 active;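 active = inhibition above a cutoff derived from the DMSO control wells, cut at about 28% in these data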;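 note: 0% = MITF dimer wells with DMSO only; inhibitors lower the bead chemiluminescence by keeping MITF from dimerizing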
AS interf ctr: AlphaScreen optical interference compounds, counter-screen for MITF inhibitor project, biochemical, triplicate. shares compounds with MITF primary. LysRS AlphaScreen counterscreen, signal interference. inhibition, % at 2.6 µM. 7.6% of 4,700 active;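 active = inhibition above a cutoff derived from the DMSO control wells, cut at about 30% in these data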
* marks the source's active call; other numbers are inactive results; / = not tested or not shown.

SMILES | GPR151 ag | MITF primary | FBW7 activator | TEAD-YAP inh | MITF inh conf | AS interf ctr
COc1cc(N=Nn2cnnc2)cc([N+](=O)[O-])c1O | 0 | -5 | 0 | 5 | / | /
COc1ccc(CN2CCN(S(C)(=O)=O)CC2)cc1Br | 0 | 70* | 0 | 10 | 5 | 16
c1cc(-c2nc3ccc(Nc4nccc(-c5cncc(N6CCOCC6)c5)n4)cc3o2)ccn1 | 2 | 4 | 0 | -3 | / | /
CCOc1ccc(NC(=O)CSc2nnc(-c3ccncc3)n2CCCN(C)C)cc1 | -1 | 53* | 0 | 3 | 9 | 9
O=C(Nc1cccc2ccc(-n3cccc3)nc12)c1ccco1 | -1 | -4 | 0 | -5 | / | /
CC(C)c1ccc(OCC(=O)NCCS(=O)(=O)N2CCc3ccccc32)cc1 | 1 | 81* | 0 | 3 | -7 | -2
O=C(c1ccc([N+](=O)[O-])cc1)N1CCSC1c1ccc([N+](=O)[O-])cc1 (stereo not drawn) | 2 | 12 | 0 | -3 | / | /
Cc1csc(C(C#N)C2=NS(=O)(=O)c3ccccc32)n1 (stereo not drawn) | 0 | 0 | 0 | -19 | / | /

High-throughput results from PubChem.
